Measured values taken from PubChem BioAssay AID493025 (Johns Hopkins Ion Channel Center, 2011).
Among all 1,000 compounds or so, about 570 (57%) were called active. The rule behind the calls is not given here. The set was probably picked from earlier hits. These entries were drawn from the full list.

Molecular target: Potassium voltage-gated channel subfamily KQT member 2 (Rattus norvegicus) (UniProt O88943)
Assay: rat KCNQ2 potassium channel inhibitors, confirmation, cell-based, thallium flux (AID 493025);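 for activity change, negative = inhibition: 0% = vehicle wells and values are ratio percent relative to vehicle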
Conditions: KCNQ2-expressing cells, at 10 µM; activity change, negative = inhibition: stronger effect = lower value; outcome: inhibition

Potassium voltage-gated channel subfamily KQT member 2 (Rattus norvegicus), sequence (O88943 whole entry, looked up): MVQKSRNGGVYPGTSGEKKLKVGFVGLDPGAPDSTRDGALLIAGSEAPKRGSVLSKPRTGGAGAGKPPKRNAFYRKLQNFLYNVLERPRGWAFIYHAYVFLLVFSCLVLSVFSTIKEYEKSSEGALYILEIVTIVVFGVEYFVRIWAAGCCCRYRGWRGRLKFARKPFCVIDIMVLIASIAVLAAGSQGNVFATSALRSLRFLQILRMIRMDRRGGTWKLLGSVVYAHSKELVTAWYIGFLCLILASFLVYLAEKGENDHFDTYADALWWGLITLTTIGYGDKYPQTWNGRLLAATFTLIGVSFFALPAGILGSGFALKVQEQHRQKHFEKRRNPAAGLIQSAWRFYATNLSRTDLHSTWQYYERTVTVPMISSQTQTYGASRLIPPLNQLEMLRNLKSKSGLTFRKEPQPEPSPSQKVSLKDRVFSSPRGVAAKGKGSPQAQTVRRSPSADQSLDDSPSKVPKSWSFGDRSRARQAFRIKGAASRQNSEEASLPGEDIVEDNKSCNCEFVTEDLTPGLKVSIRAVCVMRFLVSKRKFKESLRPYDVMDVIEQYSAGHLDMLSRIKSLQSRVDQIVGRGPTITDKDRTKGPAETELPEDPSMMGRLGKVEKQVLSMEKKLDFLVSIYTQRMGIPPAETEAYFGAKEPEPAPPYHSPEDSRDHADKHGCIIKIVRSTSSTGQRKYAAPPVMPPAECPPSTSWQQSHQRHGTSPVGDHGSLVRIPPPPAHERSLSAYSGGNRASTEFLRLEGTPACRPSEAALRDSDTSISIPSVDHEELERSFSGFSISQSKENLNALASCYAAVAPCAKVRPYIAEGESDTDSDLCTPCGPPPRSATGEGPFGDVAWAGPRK

SMILES	activity change, negative = inhibition
CC(C)C(NC(=O)OCc1ccccc1)C(=O)OCC(=O)N1C(C)CCCC1C (stereo unspecified)	inactive
C=CCn1c(SCC(=O)/C(C#N)=C(\C)N)nc2sc(C)c(C)c2c1=O	inactive
Cc1ccc(C(C)C)cc1OCC(=O)Nc1ccccc1N1CCCC1	inactive
C=CS(=O)c1sc(Cl)c(N2CCOCC2)c1[N+](=O)[O-] (stereo unspecified)	-32.5% (active)
Cc1ccccc1N1CCN(CC(=O)NCc2ccc(Cl)cc2)CC1	inactive
Cc1nc2ccccc2c(-c2ccccc2)c1C(=O)c1ccccc1	-31% (active)
Cc1ccc(C2=Nc3c(ccc4ccccc34)C(c3ccncc3)=NN2)cc1	inactive
CC(C(=O)NCC1CCCCC1)N(C)Cc1cccc(Cl)c1 (stereo unspecified)	-47% (active)
COc1ccc(Cl)cc1NC(=O)CN(C)Cc1ccc(OC)c(OC)c1	inactive
O=C(OCC(=O)N(CCc1ccccc1)Cc1ccccc1)c1ccccc1[N+](=O)[O-]	inactive
CCc1ccc(-c2cc(C(=O)NCc3ccco3)c3ccccc3n2)s1	inactive
CCc1ccc2ncc(C(=O)c3ccccc3)c(N3CCOCC3)c2c1	-20.5% (active)
CCOC(=O)N1CCC(N(CCOC)C(=O)Nc2ccc(C)c(C)c2)CC1	-33% (active)
COc1cccc(COc2ccc(N(C)S(=O)(=O)c3ccccc3)cc2)c1	inactive
Fc1ccc2[nH]c3c(N4CCSCC4)ncnc3c2c1	-38.5% (active)
Cc1ccc(N2C(=O)C3C(c4ccccc4)(C2=O)C3(c2ccccc2)c2ccccc2)cc1 (stereo unspecified)	inactive

SMILES	activity change, negative = inhibition
Cc1cccc(C(=O)OC(C)C(=O)NC2CCCc3ccccc32)c1O (stereo unspecified)	-27% (active)
O=C(Nc1ccc(Cl)c(Cl)c1)N1CC=C(c2ccccc2)CC1	inactive
Cc1ccccc1C(=O)Nc1ccccc1Sc1ccccc1	-26% (active)
CN(Cc1ccccc1F)C(=O)C(Cc1ccccc1)NC(=O)c1ccccc1 (stereo unspecified)	-29% (active)
Cc1ccc(C(=O)c2c(NC(=O)c3ccccc3)sc(C)c2C)cc1	-21% (active)
CC(C)N(C(=O)CSc1nc(COc2ccccc2)nc2ccccc12)C(C)C	-42.5% (active)
CCc1ccccc1NC(=O)/C(=C/c1ccccc1)c1ccccc1	-33% (active)
CC(C)[C@H](NC(=O)OCc1ccccc1)C(=O)OCc1ccccc1	-23.5% (active)
COc1ccc(CN(C)C(C)C(=O)NC2CCCc3ccccc32)cc1 (stereo unspecified)	-19.5% (active)
CSCc1cc(N(C)C)nc(SCc2ccc(Cl)cc2Cl)n1	-19.5% (active)
CCOC(=O)C(C)Sc1nc2ccccc2c(=O)n1CC1CCCCC1 (stereo unspecified)	-32% (active)
CCc1ccc(-c2nn(-c3ccccc3)cc2CSC(=N)N)cc1	-37.5% (active)
O=C(Nc1ccccc1Cl)/C(Cl)=C(\Cl)S(=O)c1ccccc1 (stereo unspecified)	-22.5% (active)
COC(=O)C1=C(C)N(C(C)c2ccccc2)C(=O)/C1=C\c1ccco1 (stereo unspecified)	-22.5% (active)
CC(NC(=S)NNS(=O)(=O)c1ccc(C(C)(C)C)cc1)c1ccccc1 (stereo unspecified)	inactive
